Measurements reported in PubChem BioAssay AID1224855 (National Center for Advancing Translational Sciences (NCATS), 2016).
Results filed as inconclusive are left out. Calls of active or inactive are those of the source. Calls follow the shape of the dose curve; as a rule, active = well fitted inhibition curve with a large enough effect; inconclusive = small, poorly fitted or top-dose-only effect; inactive = no such curve, though single readings can be large or run the other way.

assay: Confirmation assay for measurement of the activity of small molecule inhibitors on Zika virus induced Caspase-3 activity in human iPSC derived neural progenitor cells (hNPCs); conditions: hNPC ZIKV-induced caspase-3/7, Caspase-Glo luminescence, 6 h; series mostly up to 46.1 µM
Outline: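 hNPCs, 350 cells/well, cultured 16-20 h; cpd 1 h pre-incubation; ZIKV 2 FFU/cell, 6 h, 37 C/5% CO2; Caspase-Glo 3/7, 30 min RT; luminescence; normalized vs uninfected/infected controls.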

**Q.** Which Potency does the source give for `CN(C)c1cc(NC(=O)CNC(C)(C)C)c(O)c2c1C[C@@H]1C[C@H]3[C@H](N(C)C)C(=O)C(C(N)=O)=C(O)[C@@]3(O)C(=O)C1=C2O` here?
**A.** inactive

**Q.** Which Potency does the source give for `O=C(O)c1cccc(-c2noc(-c3ccccc3F)n2)c1` here?
**A.** 1.73 µM (active)

**Q.** Which Potency does the source give for `CC(=NNC(=S)N1CCC1)c1ccccn1` here?
**A.** inactive

**Q.** For `COc1cccc2c1C(=O)c1c(O)c3c(c(O)c1C2=O)C[C@@](O)(C(=O)CO)C[C@@H]3O[C@H]1C[C@H](N)[C@H](O[C@@H]2CCCCO2)[C@H](C)O1`, which Potency is on record?
**A.** inactive

**Q.** Which Potency does the source give for `Cc1ccc(O)c(-n2nc3ccccc3n2)c1` here?
**A.** 4.35 µM (active)

**Q.** Which Potency does the source give for `COc1cccc(-c2ccc(NC(=O)C3=C(C(=O)O)CCC3)c(F)c2)c1` here?
**A.** 2.45 µM (active)

**Q.** Which Potency does the source give for `Cc1ccc(C(=O)c2ccc(CC(=O)O)n2C)cc1` here?
**A.** inactive

**Q.** For `CN1CC(=O)N/C1=N/C(=O)Nc1cccc(Cl)c1`, which Potency is on record?
**A.** 4.35 µM (active)

**Q.** With `Oc1cc(O)cc(/C=C/c2ccc(O)c(O)c2)c1` as the compound, how does the Potency read?
**A.** 4.89 µM (active)

**Q.** For `CC[C@@]1(O)C[C@H](O[C@H]2C[C@H](N(C)C)[C@H](O[C@H]3C[C@H](O)[C@H](O[C@H]4CCC(=O)[C@H](C)O4)[C@H](C)O3)[C@H](C)O2)c2c(cc3c(c2O)C(=O)c2c(O)cccc2C3=O)[C@@H]1C(=O)OC`, which Potency is on record?
**A.** inactive

**Q.** Which Potency does the source give for `C[C@@H]1CCN(C(=O)CC#N)C[C@H]1N(C)c1ncnc2[nH]ccc12` here?
**A.** inactive

**Q.** Which Potency does the source give for `CCC(C(=O)O)c1ccc(N2Cc3ccccc3C2=O)cc1` (centres undefined) here?
**A.** 5.48 µM (active)

**Q.** For `CC(=O)Nc1ccc([C@H](C)C(=O)Nc2ncc(C(C)C)s2)cc1`, which Potency is on record?
**A.** 17.3 µM (active)

**Q.** For `CCCC(=O)OC[C@@H](OC(=O)CCC)[C@@H](OC(=O)CCC)[C@H](Cn1c2nc(=O)[nH]c(=O)c-2nc2cc(C)c(C)cc21)OC(=O)CCC`, which Potency is on record?
**A.** inactive

**Q.** For `CCCS(=O)c1ccc2nc(NC(=O)OC)[nH]c2c1` (centres undefined), which Potency is on record?
**A.** 8.69 µM (active)

**Q.** Which Potency does the source give for `COc1ccc2nc(NC(=O)Nc3ccccc3)sc2c1` here?
**A.** 8.69 µM (active)

**Q.** For `CN(C)c1ccc(/C=C2\C(=O)Nc3ccccc32)cc1`, which Potency is on record?
**A.** 7.74 µM (active)

**Q.** For `CCN1/C(=C/C=C/c2sc3ccccc3[n+]2CC)Sc2ccccc21`, which Potency is on record?
**A.** inactive

**Q.** Which Potency does the source give for `Nc1ncnc2c1ncn2[C@@H]1O[C@@H](CO)[C@H](O)[C@H]1O` here?
**A.** inactive

**Q.** With `Nc1ccc(N=Nc2ccccc2)c(N)n1` as the compound, how does the Potency read?
**A.** 15.5 µM (active)

**Q.** With `Clc1ccccc1-c1nc(-c2ccncc2)no1` as the compound, how does the Potency read?
**A.** 4.35 µM (active)

**Q.** With `NC1CCC(Nc2nc(Nc3ccc(C(=O)N4CCCCC4)cc3)c3ncn(-c4cccc(F)c4)c3n2)CC1` (centres undefined) as the compound, how does the Potency read?
**A.** inactive

**Q.** With `COCCn1c2c([n+](Cc3cnccn3)c1C)C(=O)c1ccccc1C2=O` as the compound, how does the Potency read?
**A.** 6.15 µM (active)

**Q.** With `O=C1C[C@@H](c2ccc(O)cc2)Oc2cc(O)cc(O)c21` as the compound, how does the Potency read?
**A.** 17.3 µM (active)

**Q.** With `CC1(C)Cc2c(sc(NC(=S)NC(=O)c3ccccc3)c2C(=O)O)CO1` as the compound, how does the Potency read?
**A.** inactive

**Q.** Which Potency does the source give for `COc1cc2nc(-c3ccc(N4CCN(C)CC4)cc3)nc(NCCN3CCOCC3)c2cc1OC` here?
**A.** inactive

**Q.** For `CC(C)c1ccc2oc3nc(N)c(C(=O)O)cc3c(=O)c2c1`, which Potency is on record?
**A.** 1.73 µM (active)

**Q.** With `Nc1ccc(-c2ccc3ccccc3n2)cc1` as the compound, how does the Potency read?
**A.** 3.88 µM (active)

**Q.** Which Potency does the source give for `Cc1c(N)c(=O)n(-c2ccccc2)n1C` here?
**A.** inactive

**Q.** With `C/C(=N\O)c1ccc(OCC(=O)N2CCCCC2)cc1` as the compound, how does the Potency read?
**A.** 7.74 µM (active)

**Q.** Which Potency does the source give for `O=C(O)[C@@H](c1ccc(OCc2ccc3ccccc3n2)cc1)C1CCCC1` here?
**A.** 6.9 µM (active)

**Q.** For `COc1cccc(-c2cc(=O)c3ccccc3o2)c1N`, which Potency is on record?
**A.** 4.89 µM (active)

**Q.** With `Cc1[nH]c(C=C2C(=O)Nc3ccccc32)c(C)c1CCC(=O)O` as the compound, how does the Potency read?
**A.** inactive

**Q.** Which Potency does the source give for `CC(C(=O)O)c1ccc(C(=O)c2ccccc2)s1` (centres undefined) here?
**A.** 6.9 µM (active)
